Hits are enriched below; roughly 8.9% of the tested compounds scored in any of these assays.
HPGD inh: inhibitors of human 15-hydroxyprostaglandin dehydrogenase (HPGD); P15428; Potency, µM, most hits filed as inhibitors; 150,000 tested, 4.3% active; purified HPGD, NADH fluorescence kinetic, PGE2 substrate; active = well fitted inhibition curve with a large enough effect, not every such curve was filed as active; inconclusive = small, poorly fitted or top-dose-only effect, or another doubt; inactive = no such curve, though single readings can be large or run the other way
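NADH formation kinetics: reaction with 30 uM PGE2 and 1 mM NAD+ (final), 20 nM enzyme, Tris-HCl pH 8 with Tween 20, after 15 min compound preincubation at room temperature. Fluorescence change, last versus first of five reads.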
ALOX12 inhib: 12-hLO (ALOX12) enzyme inhibition; P18054; purified 12-hLO, xylenol orange hydroperoxide absorbance; Potency, µM (series often up to 57.1 µM), usual class: inhibitors; 150,000 tested, 0.12% active; AID 1452; note: nearly all actives have a fitted effect of over 55% in size
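Purified human 12hLO (150 nM final) was preincubated with compounds for 15 min at room temperature in 25 mM Hepes pH 7.0, 0.01% Triton X-100, then reacted with 40 uM arachidonic acid for 30 min. Hydroperoxide was detected with ferrous iron/xylenol orange.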
IMPase Li cell: membrane-permeable IMPase blocker, potentiated with lithium; CHO-M1 cells, IP1 TR-FRET (IP-One), carbachol + lithium; Potency, µM (series often up to 59.4 µM), usual class: inhibitors; 210,000 tested, 0.35% active;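 note: IP1 builds up when IMPase is blocked and the TR-FRET signal falls; nearly all actives have a fitted effect of over 50% in size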
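CHO cells stably expressing M1 receptor (2000/well) were cultured 16–30 h, then exposed to compounds with a small lithium addition for 30 min at 37C. IP1 was measured by TR-FRET competition; AC50 from Hill fits.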
ALDH1A1 block: ALDH1A1 (human) enzyme inhibition. P00352. Purified ALDH1A1, NADH fluorescence, propionaldehyde substrate. Potency, µM (doses to about 75.3 µM), most hits filed as inhibitors. 220,000 tested, 7.3% active; active = well fitted inhibition curve with a large enough effect, not every such curve was filed as active; inconclusive = small, poorly fitted or top-dose-only effect, or another doubt; inactive = no such curve, though single readings can be large or run the other way
Target sequence (P00352 whole entry, looked up): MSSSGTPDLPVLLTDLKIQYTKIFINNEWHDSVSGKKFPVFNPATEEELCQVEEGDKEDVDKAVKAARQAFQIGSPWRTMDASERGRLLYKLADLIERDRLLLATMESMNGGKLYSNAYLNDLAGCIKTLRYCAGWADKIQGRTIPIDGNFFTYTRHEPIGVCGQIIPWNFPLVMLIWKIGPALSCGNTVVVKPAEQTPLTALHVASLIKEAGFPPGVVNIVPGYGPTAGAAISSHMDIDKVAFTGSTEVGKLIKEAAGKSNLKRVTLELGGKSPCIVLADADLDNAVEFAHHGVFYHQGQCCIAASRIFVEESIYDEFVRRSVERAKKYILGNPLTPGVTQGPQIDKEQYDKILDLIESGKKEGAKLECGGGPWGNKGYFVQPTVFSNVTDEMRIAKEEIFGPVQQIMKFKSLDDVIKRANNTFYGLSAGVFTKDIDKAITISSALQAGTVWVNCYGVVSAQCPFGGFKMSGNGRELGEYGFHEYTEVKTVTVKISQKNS
NPSR antag: antagonists of human neuropeptide S receptor cAMP signaling; 220,000 tested, 1% active; Potency, µM (doses to about 38.3 µM), actives largely listed as inhibitors; CHO-NPSR cells, cAMP TR-FRET, antagonist mode; AID 1461; Q6W5P4; note: nearly all actives have a fitted effect of over 50% in size
IMPase cell inh: IMPase inhibition in cells; 120,000 tested, under 10 active; P97697; CHO-M1 cells, IP1 accumulation, HTRF TR-FRET ratio; inhibition (IP1 accumulation), % at 46.1 µM; active = well fitted curve in the direction sought with a large enough effect in the signal ratio, not every such curve was filed as active; inconclusive = small, poorly fitted or top-dose-only effect, or a change in a side signal; inactive = no such curve, though single readings can be large or run the other way; the % refers to the signal ratio;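 note: cells stimulated with carbachol in lithium chloride buffer; higher means more IMPase inhibition seen as more IP1 and lower FRET ratio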
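In this qHTS, compounds (final up to 46 uM) act on CHO-M1 cells that are then activated through the M1 receptor with carbachol, in pH 7.4 buffer containing 50 mM LiCl, for 30 min. IP1 accumulation is quantified by the IP-One immunoassay.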
Numbers stand for hits; 0 = inactive; ? = inconclusive; - = not tested or not shown; [ ] = another dose, or the depositor's remark. Unless noted, calls come from the whole dose curve; as a rule, active = well fitted curve in the direction sought with a large enough effect; inconclusive = small, poorly fitted or top-dose-only effect, or another doubt; inactive = no such curve, though single readings can be large; an effect the other way counts as inactive or inconclusive.

SMILES	HPGD inh	ALOX12 inhib	IMPase Li cell	ALDH1A1 block	NPSR antag	IMPase cell inh
CN(C)c1ccc(C=C2C(=O)OC(C)(C(C)(C)C)OC2=O)cc1 (centres undefined)	10µM	0	?	0.4µM	0	0
CC(=O)CSc1nnc(Cc2ccc([N+](=O)[O-])cc2)o1	0	0	0	0	0	0
O=C(CN1C(=O)C2C3C=CC(C3)C2C1=O)N1CC(=O)N(CCc2ccccc2)C(=O)C1 (centres undefined)	0	0	0	28µM	0	0
O=Cc1sc(Nc2ccccc2)nc1Cl	-	-	0	0	0	-
CCC(=O)c1c[nH]c(C(=O)NCCc2ccccn2)c1	0	0	0	0	0	0
Cc1ccc(S(=O)(=O)Cn2nnnc2CN2CCN(C(=O)c3ccco3)CC2)cc1	0	0	0	?	0	0
CCOC(=O)c1ccc(CC(=O)c2ccc(O)c(O)c2O)o1	-	-	0	10µM	0	-
Cc1ccc2c(COn3nnc4ccc(S(=O)(=O)N(C)C)cc43)cc(=O)oc2c1C	0	0	0	?	0	0
CCC1CCc2c(sc(NC(=O)C3CC=CCC3C(=O)O)c2C#N)C1 (centres undefined)	32µM	0	0	1.8µM	0	-
O=C(COC(=O)COc1cccc2ccccc12)NCC(F)(F)F	-	-	0	0	0	-
COc1ccccc1NC(C#N)c1ccccc1OCc1ccccc1 (centres undefined)	0	0	0	18µM	0	-
N#Cc1c(-c2ccccc2)nc(-c2ccccc2)[nH]c1=O	2µM	0	3.55µM	?	0	0
CCC(C)c1ccccc1NC(=O)COC(=O)c1ccc(N2CCCC2)c([N+](=O)[O-])c1 (centres undefined)	0	0	0	13µM	0	0
CCOC(=O)c1ccc(NC(=O)c2ccccc2[N+](=O)[O-])cc1	0	0	0	?	0	-
CC(C)c1ccc(N2C=Nc3ccc(C(C)C)cc3C2)cc1	-	-	-	-	7.9µM	-
CCOc1ccc(/C=N/NC(=O)Cc2csc(Nc3cccc(C(F)(F)F)c3)n2)c(OCC)c1	0	0	0	?	?	0
CCOC(=O)C1=C2NC(=O)c3ccccc3N2C(=O)C1	-	-	0	25.1µM	0	-
CNCC(=O)Nc1c(C)n[nH]c1C	0	0	0	0	0	0
C=C(C)C1CC=C(C)/C(=N/NC(=O)c2ccccc2[N+](=O)[O-])C1 (centres undefined)	-	-	0	0	0	-
CC(C)(C)C(=O)NC(=S)NCCc1ccccc1	0	13µM	0	28µM	0	0
CCC(C)(C)C1CCC2(CC1)NC(=S)N(c1ccccc1)N2 (centres undefined)	-	-	-	-	0	-
O=C(NCc1ccco1)c1cc(-c2cccs2)nc2ccccc12	?	0	0	?	0	0
COc1nc(NC(C)(C)C)nc(Oc2ccc(=O)n(-c3ccccc3)n2)n1	-	0	-	0	0	0
Cc1cc(/C=C(\C#N)C(=O)O)c(C)n1CC1CCCO1 (centres undefined)	-	-	0	0	0	-
COc1ccc2[nH]c3c(NCCN4CCCCC4)ncnc3c2c1	?	0	0	?	?	0
SMILES	HPGD inh	ALOX12 inhib	IMPase Li cell	ALDH1A1 block	NPSR antag	IMPase cell inh
Cc1ccc(Cn2c(-n3nc(C)cc3C)nc3c2c(=O)[nH]c(=O)n3C)cc1	0	0	0	0	0	0
CCCC(C)NC(=O)c1cc(Cl)ccc1OC (centres undefined)	0	0	0	0	0	0
Cc1ccc2[nH]c3c(=O)n(CCCN4CCOCC4)cnc3c2c1	?	0	0	?	0	0
CCOC(=O)CNC(=O)CSc1nc2cccnc2n1Cc1ccccc1	0	0	0	?	0	0
O=c1cc(CSc2nnc(Nc3ccccc3F)s2)nc2sccn12	-	-	0	0	0	-
CCOC(=O)c1c(C)nc(C)c(C(=O)OCC)c1-c1ccc(O)c(OC)c1	-	-	0	16µM	0	-
Cc1ccc(-n2nnnc2SCc2nnc(-c3ccccc3Br)o2)cc1	0	0	0	?	0	0
Cc1ccc(C(=O)OCC(=O)NCc2ccco2)cc1	0	0	0	?	0	0
NC(=O)c1c(NC(=O)CN2C(=O)CCC2=O)sc2c1CCCCC2	?	0	0	14.1µM	0	?
CCOc1ccc(S(=O)(=O)N/N=C(\C)c2ccc(OC)cc2OC)cc1	-	-	0	22.4µM	0	-
CSC1=C(C#N)C(c2cccc(Br)c2)CC(=O)N1 (centres undefined)	0	0	0	0	0	0
O=C1CN(C(=O)CSc2nnc(Nc3ccccc3)s2)c2ccccc2N1	2.2µM	0	0	28µM	0	-
Cc1ccc(C2(C)NC(=O)N(CC(=O)NC(=O)NCCC(C)C)C2=O)cc1 (centres undefined)	0	0	0	0	0	0
CSC1=NCCN1C(=O)c1ccc(C)cc1	-	-	0	0	0	-
CCCCc1cc2c(cn1)=C(OC(=O)c1cnc3ccccc3n1)C(C)(OC(=O)CC)C(=O)C=2 (centres undefined)	0	0[11.4 µM]	0	3.2µM	0	-
CC1CCc2nn(CC(=O)NC3CCCC(C)C3C)cc2C1 (centres undefined)	14µM	0	0	0	?	0
COc1cc(NC(=S)NC(=O)c2ccccc2F)ccc1NC(=O)c1ccco1	0	0	0	31.6µM	0	-
CC(=O)N[C@@H](Cc1c[nH]c2ccccc12)C(=O)OCC(=O)Nc1ccc(S(=O)(=O)N(C)C)cc1	-	-	0	3.98µM	0	-
N#Cc1ccc(NCC(=O)Nc2ccc3c(c2)OCCO3)cc1	-	-	0	13µM	0	-
Cc1ccc(CNC(=O)CC2Nc3c4ccccc4nc(=S)n3C2=O)cc1 (centres undefined)	-	-	5.6µM	0	0	-
Cc1ccc(NS(=O)(=O)c2ccccc2)c2c1CC(C)(C)O2	0	0	0	?	0	0
